These results are taken from PubChem BioAssay (NCATS).

Results filed as inconclusive are left out. Values without a mark were called inactive. Activity calls are given as the source filed them. The call rests on the fitted dose curve; in most records, active means well fitted inhibition curve with a large enough effect; inconclusive means small, poorly fitted or top-dose-only effect; inactive means flat fitted curve, though single readings scatter.

For one assay, the system named is PC26. Nature of the assay: qHTS profiling for inhibitors of Plasmodium falciparum proliferation (AID 504749). Further: potency means the concentration at half of the fitted maximal effect. As to conditions: P. falciparum in erythrocytes, SYBR Green DNA, 72 h; series mostly up to 28.7 µM. The procedure, abridged:
(§1)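 Parasite proliferation within erythrocytes, 72 h exposure. Endpoint: SYBR Green I fluorescence after overnight lysis at room temperature. Controls: 0.29 uM artemisinin, DMSO.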
(In qHTS, concentration-response curves come from the screen itself.)

For another assay, the system named is PC49. Described as above. Conditions: P. falciparum in erythrocytes, SYBR Green DNA, 72 h; series mostly up to 28.7 µM. The procedure, abridged: as §1
Another assay concerns SC27B. The description is as above. As to conditions: P. falciparum in erythrocytes, SYBR Green DNA, 72 h; series mostly up to 28.7 µM. The procedure, abridged:
as §1

The next assay relates to TAB109. Described as above. Conditions: P. falciparum in erythrocytes, SYBR Green DNA, 72 h; series mostly up to 28.7 µM. The procedure, abridged:
as §1

The next assay concerns TAB113. Described as above. As to conditions: P. falciparum in erythrocytes, SYBR Green DNA, 72 h; series mostly up to 28.7 µM. The procedure, abridged: as §1
In another assay the test system is TAB165. The description is as above. As to conditions: P. falciparum in erythrocytes, SYBR Green DNA, 72 h; series mostly up to 28.7 µM. The method, boiled down: as §1
For a further assay, the system named is W2. The description is as above. Conditions: P. falciparum in erythrocytes, SYBR Green DNA, 72 h; series mostly up to 28.7 µM. The procedure, abridged:
as §1

A further assay deals with KB-3-1. Put plainly: Cytotoxic Profiling of Annotated Libraries Using Quantitative High-Throughput Screening (AID 1296008). Further: on the % scale 0 is the no-effect control and ±100 the full control effect. As to conditions: Five cell lines viability, CellTiter-Glo ATP luminescence, 48-72 h; max response: hits give low values. The method, boiled down:
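Compounds were pin-transferred onto cells and incubated 48 or 72 hr at 37 degree Celsius, 95% humidity. CellTiter-Glo was added, plates sat 10 min at room temperature, then ATP-coupled luminescence was imaged as the viability read-out.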
In general terms: In ATP-based viability assays light output follows the ATP content of the culture.
Further: nearly all actives have a fitted effect of over 60% in size.

As for `C[N+]1(C)CCCCC1COC(=O)C(O)(c1ccccc1)c1ccccc1` (configuration not stated), the Potency result in the assay with PC26, with PC49, with SC27B, with TAB109, in the assay with TAB113 and in the assay on TAB165 was “inactive” each time.

`CCC1(c2ccccc2)C(=O)NC(=O)N(C)C1=O` (configuration not stated): the Potency entry in the assay with PC49 is “inactive”. Moreover, in the assay with W2, the Potency is 6.75 µM (active). Moreover, the max response in the assay on KB-3-1 was -7.5%.

On to `CNC(=O)Oc1ccccc1C(=O)Nc1ccccc1`, for which the Potency with W2 was 13.5 µM (active). Besides, the max response in the assay on KB-3-1 is -7.71%.

`[Cl-].[Cl-].[Hg+2]`: the Potency with W2 was 9.53 µM (active). The max response in the assay on KB-3-1 is -9.23%.

For `CC12NC(Cc3ccccc31)c1ccccc12` (configuration not stated), the Potency entry in the assay with PC26 and with PC49 was “inactive” in each case. Besides, the Potency in the assay on TAB109 was 2.82 µM (active); in the assay with W2, 4.26 µM (active).

Consider `C[C@H]1CCC[C@H](O)CCCCCc2cc(O)cc(O)c2C(=O)O1`, for which the Potency result with PC49 and in the assay with TAB109 was “inactive” in each case. The max response with KB-3-1 is 2.03%.

In the case of `O=C1C2CC=CCC2C(=O)N1SC(Cl)(Cl)Cl` (configuration not stated), the Potency result with PC26, in the assay on PC49, in the assay on SC27B, in the assay on TAB109, with TAB113 and with TAB165 was “inactive” in each case.

Turning to `c1ccc2cc(CC3=NCCN3)ccc2c1`, the Potency result in the assay on PC26, with PC49, with SC27B, in the assay on TAB109, in the assay on TAB113 and in the assay with TAB165 was “inactive” each time. Also, in the assay with W2, the Potency result was “inactive”.

`CC(C)Nc1ccc(Nc2ccccc2)cc1`: the Potency in the assay on PC26 was 4.78 µM (active); in the assay on SC27B, 12.6 µM (active); in the assay with TAB109 it was 7.94 µM (active); with TAB113, 10 µM (active); in the assay on TAB165, 7.94 µM (active); in the assay on W2 it was 4.78 µM (active). Besides, the Potency entry with PC49 is “inactive”.

In the case of `CC(C)(O)C1C2OC(=O)C1C1(O)CC3OC34C(=O)OC2C14C` (configuration not stated), the Potency result in the assay on PC26, in the assay on PC49, in the assay with SC27B, in the assay on TAB109, in the assay on TAB113 and in the assay on TAB165 was “inactive” in each case. In addition, the Potency result in the assay on W2 was “inactive”.
